Some test systems named below: RPMI-8226 leukemia; OVCAR-8 ovarian; OVCAR-5 ovarian; SK-OV-3 ovarian; IGROV1 ovarian; OVCAR-3 ovarian; HS 578T breast; NCI/ADR-RES ovarian; T-47D breast; OVCAR-4 ovarian.
Common to all, as to test: NCI-60 one-dose screen, 48 h (100 = growth as untreated, 0 = no growth, -100 = all killed)
What all share (settings): 10 µM unless noted

About 83,000 compounds went through this panel and 20% of them were active in at least one assay; those are over-represented in the sample as a whole.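 96-well plates, one dose, 48 hours. Percent growth reported; active if below 10.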 Values without a mark were called inactive. Active and inactive are the calls of the source.

For `Cc1sc2ncnc(Sc3nc4ccccc4[nH]3)c2c1C`, the growth is -27.1% (active) in the assay with RPMI-8226 leukemia; -66.1% (active) in the assay with OVCAR-8 ovarian; -58.6% (active) with OVCAR-5 ovarian; -23.1% (active) in the assay with SK-OV-3 ovarian; -76.5% (active) in the assay on IGROV1 ovarian; -86.1% (active) in the assay on OVCAR-3 ovarian. In addition, the growth in the assay on HS 578T breast was -27.5% (active); in the assay with NCI/ADR-RES ovarian, 20.1%; in the assay on T-47D breast, -55.4% (active).
Take `CCCCCCc1cc2cc(-c3csc(/C=C/c4ccccc4)n3)c(=O)oc2cc1O`: the growth was -1.82% (active) in the assay on RPMI-8226 leukemia; 20% with OVCAR-8 ovarian; 81.7% in the assay with OVCAR-5 ovarian; 47% in the assay on SK-OV-3 ovarian; 37.2% in the assay on IGROV1 ovarian; 2.25% (active) with OVCAR-3 ovarian. In addition, the growth is 3.39% (active) with HS 578T breast, 20.2% in the assay on NCI/ADR-RES ovarian and 5.5% (active) in the assay on T-47D breast.
As to `CC1CCCCN1CCCNC(=O)c1ccc2c(c1)sc1nc(-c3ccc(F)cc3)cn12` (stereo not drawn), the growth in the assay with RPMI-8226 leukemia was 86%; in the assay on OVCAR-8 ovarian it was 105%; in the assay on OVCAR-5 ovarian, 100%; with SK-OV-3 ovarian, 99.7%; in the assay with IGROV1 ovarian, 93.8%; in the assay on OVCAR-3 ovarian it was 105%. Besides, the growth with HS 578T breast is 98.5%; in the assay with NCI/ADR-RES ovarian, 87.6%; with T-47D breast, 93.4%.
With `NC(CCl)=NCCC[C@H](N)C(=O)O`, the growth with RPMI-8226 leukemia is 99.6%; with OVCAR-8 ovarian, 99.5%; in the assay with OVCAR-5 ovarian it was 105%; in the assay on SK-OV-3 ovarian, 105%; in the assay on IGROV1 ovarian it was 116%; in the assay on OVCAR-3 ovarian, 117%. Moreover, the growth with HS 578T breast was 99.3%; with NCI/ADR-RES ovarian it was 101%.
Consider `O=C(O)CCC(=O)c1ccc(C2CCCCCC2)cc1`, for which the growth was 95.8% in the assay with RPMI-8226 leukemia; 102% with OVCAR-8 ovarian; 105% with OVCAR-5 ovarian; 103% in the assay on SK-OV-3 ovarian; 101% in the assay on IGROV1 ovarian; 105% with OVCAR-3 ovarian. Also, the growth in the assay with HS 578T breast is 102%; in the assay with NCI/ADR-RES ovarian it was 102%; in the assay with T-47D breast, 96.2%.
Consider `CNCCNc1nc2ccccc2c2c(=O)c3cccc(OC)c3sc12`, for which the growth in the assay with RPMI-8226 leukemia was -31.4% (active); in the assay on OVCAR-8 ovarian, 23.7%; with OVCAR-5 ovarian, 47.3%; with OVCAR-4 ovarian, 22.8%; in the assay on IGROV1 ovarian, 29.7%; with OVCAR-3 ovarian, 29.4%. For the same molecule, the results for the growth in the assay on HS 578T breast, with NCI/ADR-RES ovarian and in the assay with T-47D breast were 40.8%, 37.5% and 54.4%, respectively.
In the case of `Cc1ccc(Cn2c(N3CCC(C(=O)NCc4cccs4)CC3)nc3ccccc32)cc1`, the growth was 73.7% with RPMI-8226 leukemia; 94.3% in the assay on OVCAR-8 ovarian; 107% in the assay with OVCAR-5 ovarian; 97.4% with SK-OV-3 ovarian; 76.6% in the assay with OVCAR-3 ovarian; 79.9% in the assay on HS 578T breast. Also, the growth in the assay with NCI/ADR-RES ovarian is 86.2%; in the assay with T-47D breast it was 114%.
Regarding `Fc1cccc(COc2ccc(Nc3ncnc4onc(-c5ccccc5)c34)cc2)c1`, the growth with RPMI-8226 leukemia was 12.5%; with OVCAR-8 ovarian, 29.2%; with OVCAR-5 ovarian, 9.86% (active); with IGROV1 ovarian it was 24.5%; with OVCAR-3 ovarian it was 0.458% (active); with HS 578T breast it was -16.7% (active). Besides, the growth in the assay on NCI/ADR-RES ovarian is 46.5%; in the assay on T-47D breast it was 45.4%.
On to `COc1ccc(-c2nc(-c3ccccc3)c(-c3ccccc3)[nH]2)cc1OC1CCCCC1`, for which the growth in the assay on RPMI-8226 leukemia is 58.9%; in the assay on OVCAR-8 ovarian it was 86.7%; in the assay on OVCAR-5 ovarian it was 96.6%; in the assay on SK-OV-3 ovarian, 98.9%; with IGROV1 ovarian, 102%; in the assay with OVCAR-3 ovarian, 72.6%. Moreover, the growth was 91.2% in the assay with HS 578T breast, 87.7% in the assay on NCI/ADR-RES ovarian and 82.6% in the assay with T-47D breast.
In the case of `CCN1CCN(c2cc(C)c3cc(NC(=O)c4ccc(OC)c(OC)c4)ccc3n2)CC1`, the growth in the assay with RPMI-8226 leukemia was 16.7%; in the assay on OVCAR-8 ovarian, 58.9%; in the assay on OVCAR-5 ovarian it was 88.7%; in the assay on SK-OV-3 ovarian, 39.8%; in the assay with IGROV1 ovarian, 36.6%; in the assay with OVCAR-3 ovarian, 12.5%. Further, the growth is 32.6% in the assay with HS 578T breast, 28.1% in the assay with NCI/ADR-RES ovarian and 58.4% with T-47D breast.
On to `COc1ccc(CCN2CCC(CN(C)Cc3cnn(-c4ccccc4)c3)CC2)cc1`, for which the growth in the assay on RPMI-8226 leukemia is 15.6%; in the assay with OVCAR-8 ovarian it was 15.3%; in the assay on OVCAR-5 ovarian, 57.4%; in the assay on SK-OV-3 ovarian, 39.2%; with IGROV1 ovarian, 28.9%; with OVCAR-3 ovarian, 37.4%. Moreover, the growth is 67.1% with HS 578T breast, 12% with NCI/ADR-RES ovarian and 36.4% in the assay on T-47D breast.
Consider `CCN(CC)c1cc(C)c2cc(NC(=O)c3cccc(OC)c3)ccc2n1`, for which the growth was 7.5% (active) in the assay on RPMI-8226 leukemia; 74.8% with OVCAR-8 ovarian; 98.3% in the assay on OVCAR-5 ovarian; 104% with SK-OV-3 ovarian; 98.4% in the assay with IGROV1 ovarian; 74.8% with OVCAR-3 ovarian. Besides, the growth with HS 578T breast was 58.3%; with NCI/ADR-RES ovarian, 80.5%; in the assay with T-47D breast, 70.8%.
On to `O=C(Nc1ccc(N2CCNCC2)cn1)c1[nH]ncc1Nc1ncnc2sccc12`, for which the growth is 1.87% (active) in the assay on RPMI-8226 leukemia; -33.5% (active) in the assay with OVCAR-8 ovarian; 67% in the assay with OVCAR-5 ovarian; 70.4% in the assay with SK-OV-3 ovarian; 78.1% in the assay with IGROV1 ovarian; 33.2% in the assay on OVCAR-3 ovarian. For the same molecule, the growth was 69.9% in the assay on HS 578T breast, 91% in the assay with NCI/ADR-RES ovarian and -4.16% (active) in the assay with T-47D breast.
Take `O=c1oc2ccc(I)cc2c(=O)n1-c1ccc(F)cc1F`: the growth is 1.49% (active) in the assay with RPMI-8226 leukemia; 12.5% in the assay with OVCAR-8 ovarian; 40% with OVCAR-5 ovarian; -19.4% (active) with SK-OV-3 ovarian; 20.2% in the assay on IGROV1 ovarian; 2.05% (active) with OVCAR-3 ovarian. Besides, the growth is 19.8% in the assay with HS 578T breast, 5.71% (active) in the assay with NCI/ADR-RES ovarian and -13.5% (active) in the assay with T-47D breast.
Turning to `COc1ccc(C(=O)Nc2ccc3nc(N4CCCCC4)cc(C)c3c2)cc1OC`, the growth with RPMI-8226 leukemia was 61.8%; with OVCAR-8 ovarian, 94.1%; in the assay with OVCAR-5 ovarian, 89.1%; in the assay on SK-OV-3 ovarian, 114%; in the assay with OVCAR-3 ovarian, 59.1%; in the assay with HS 578T breast, 77.9%. Also, the figures for the growth with NCI/ADR-RES ovarian and with T-47D breast were 98.3% and 94.8%, respectively.
On to `COc1ccc(/C=C/C(=O)c2c(C)nc3ccccc3c2/C=C/c2ccccc2)cc1O`, for which the growth is 25.6% in the assay on RPMI-8226 leukemia; 30.9% in the assay on OVCAR-8 ovarian; 17.2% with OVCAR-5 ovarian; 71.7% with SK-OV-3 ovarian; 34.7% with IGROV1 ovarian; 13.6% in the assay on OVCAR-3 ovarian. The growth is 37.5% with HS 578T breast, 17.7% in the assay on NCI/ADR-RES ovarian and 39.6% in the assay with T-47D breast.
On to `COc1ccccc1C(=O)/C=C/c1ccccc1`, for which the growth is -2.98% (active) in the assay on RPMI-8226 leukemia; 78.1% with OVCAR-8 ovarian; 101% in the assay on OVCAR-5 ovarian; 90.3% in the assay on SK-OV-3 ovarian; 85.7% in the assay with IGROV1 ovarian; 76.4% with NCI/ADR-RES ovarian.
In the case of `FC(F)(F)c1cccc(Nc2nc(-c3ccccc3)nc3ncccc23)c1`, the growth in the assay on RPMI-8226 leukemia is -39.8% (active); in the assay on OVCAR-8 ovarian it was 89.4%; in the assay with OVCAR-5 ovarian it was 107%; in the assay on SK-OV-3 ovarian it was 90.2%; in the assay with IGROV1 ovarian, 98.8%; in the assay with OVCAR-3 ovarian it was 32.2%. The results for the growth in the assay on HS 578T breast, with NCI/ADR-RES ovarian and in the assay with T-47D breast were -49.5% (active), 86.3% and 82.9%, respectively.
On to `CCOC(=O)c1cc2c(n1Cc1ccccc1OC)-c1oncc1CCC2`, for which the growth in the assay on RPMI-8226 leukemia is 14.9%; in the assay with OVCAR-8 ovarian, 35.4%; in the assay with OVCAR-5 ovarian, 69.5%; with SK-OV-3 ovarian, 24.2%; in the assay with OVCAR-3 ovarian, 8.96% (active); in the assay on HS 578T breast, 10.9%. For the same molecule, the growth in the assay on NCI/ADR-RES ovarian is 15%; in the assay with T-47D breast, 38.6%.
